Source: PubChem BioAssay AID1159580 (chemical genetic matrix, 2015)
The campaign covered roughly 5,500 compounds. About 2,000 (36%) were called active. About 18% were inconclusive and are not listed. No stated cut-off is given here; in the data, active means normalized growth mostly below about 0.91 (no sharp cut-off); inconclusive means no clear call, values can overlap the other calls; inactive means mostly above about 0.92. Some of the results follow.

Assay: chemical genetic growth profiling, strain panel (AID 1159580);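 further: tested at 20 µM; growth read once vehicle control cultures reached saturation at 30 °C; 1 = growth at the plate median or of vehicle wells; lower values mean less growth of the strain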
Details: S. cerevisiae deletion strains, growth OD

Measured: normalized growth

CCC(C)n1ncn(-c2ccc(N3CCN(c4ccc(OC[C@H]5CO[C@](Cn6cncn6)(c6ccc(Cl)cc6Cl)O5)cc4)CC3)cc2)c1=O (stereo not given in full)
active: locus YHR030C, strain SLT2, hits give low values 0.104 | locus YHR079C, strain IRE1, hits give low values 0.19 | locus YJL095W, strain BCK1, hits give low values 0.112 | locus YJR066W, strain TOR1, hits give low values 0.0832 | locus YLR113W, strain HOG1, hits give low values 0.187 | locus YNL183C, strain NPR1, hits give low values 0.183 | locus YOR231W, strain MKK1, hits give low values 0.177 | locus YPL256C, strain CLN2, hits give low values 0.188

CC(=O)N1CCN(c2ccc(OC[C@H]3CO[C@](Cn4ccnc4)(c4ccc(Cl)cc4Cl)O3)cc2)CC1
active: locus YAL013W, strain DEP1, hits give low values 0.0911 | locus YAL040C, strain CLN3, hits give low values 0.208 | locus YCL061C, strain MRC1 (second series), hits give low values 0.0612 | locus YDR363W, strain ESC2, hits give low values 0.103 | locus YER002W, strain NOP16, hits give low values 0.137 | locus YGR078C, strain PAC10, hits give low values 0.139 | locus YGR229C, strain SMI1, hits give low values 0.0746 | locus YJR075W, strain HOC1, hits give low values 0.0931 | locus YMR263W, strain SAP30, hits give low values 0.588 | locus YNL128W, strain TEP1, hits give low values 0.16 | locus YNL153C, strain GIM3, hits give low values 0.14 | locus YNL175C, strain NOP13, hits give low values 0.133 | locus YNL197C, strain WHI3, hits give low values 0.147 | locus YNL224C, strain SQS1, hits give low values 0.18 | locus YNL322C, strain KRE1, hits give low values 0.0931 | locus YOR083W, strain WHI5 (second series), hits give low values 0.175 | locus YPL055C, strain LGE1, hits give low values 0.104
